Assay results from PubChem BioAssay (NCI).
This is part of a sample that, as a whole, favours compounds with a hit. Of some 83,000 tested, about 20% had one in any assay.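 Single-concentration screen, 48 h exposure, 96-well plates. Endpoint: percent growth. Below 10 = active.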 Calls of active or inactive are those of the source.

What was measured:
Assay in all cases: NCI-60 one-dose screen, 48 h (100 = growth as untreated, 0 = no growth, -100 = all killed)
Details in all cases: 10 µM unless noted
NCI-H23 lung = tested on: NCI-H23 lung
NCI-H226 lung = tested on: NCI-H226 lung
NCI-H322M lung = tested on: NCI-H322M lung
HOP-62 NSCLC = tested on: HOP-62 NSCLC
NCI-H460 lung = tested on: NCI-H460 lung
HOP-92 NSCLC = tested on: HOP-92 NSCLC
NCI-H522 lung = tested on: NCI-H522 lung
A549/ATCC NSCLC = tested on: A549/ATCC NSCLC
786-0 renal = tested on: 786-0 renal
DU-145 prostate = tested on: DU-145 prostate
K-562 leukemia = tested on: K-562 leukemia
MALME-3M melanoma = tested on: MALME-3M melanoma
MDA-MB-231 breast = tested on: MDA-MB-231 breast
SF-268 CNS = tested on: SF-268 CNS
SF-295 CNS = tested on: SF-295 CNS
SF-539 CNS = tested on: SF-539 CNS
UACC-257 melanoma = tested on: UACC-257 melanoma
M14 melanoma = tested on: M14 melanoma
COLO 205 colon = tested on: COLO 205 colon
RXF 393 renal = tested on: RXF 393 renal

Measured: growth

CCN(CC)CCCC(C)Nc1c2c(nc3ccc(OC)cc13)CCCC2 (configuration not stated)
inactive: NCI-H23 lung 87.7% | NCI-H226 lung 97.3% | NCI-H322M lung 90.6% | HOP-62 NSCLC 87.6% | NCI-H460 lung 92.7% | HOP-92 NSCLC 84.2% | NCI-H522 lung 112% | A549/ATCC NSCLC 108% | 786-0 renal 90.2% | DU-145 prostate 111% | K-562 leukemia 79.9% | MALME-3M melanoma 118% | MDA-MB-231 breast 79.8% | SF-268 CNS 86.2% | SF-295 CNS 78% | SF-539 CNS 89.8% | UACC-257 melanoma 112% | M14 melanoma 100%

C=C(C)[C@@H]1CC[C@]2(C(=O)NCCCN(CCC#N)CCC#N)CC[C@]3(C)[C@H](CC[C@@H]4[C@@]5(C)CCC(=O)C(C)(C)[C@@H]5CC[C@]43C)[C@@H]12
inactive: NCI-H23 lung 109% | NCI-H226 lung 102% | NCI-H322M lung 104% | HOP-62 NSCLC 105% | NCI-H460 lung 104% | HOP-92 NSCLC 82.4% | NCI-H522 lung 93.5% | A549/ATCC NSCLC 91.2% | 786-0 renal 94.2% | COLO 205 colon 111% | DU-145 prostate 105% | MALME-3M melanoma 105% | MDA-MB-231 breast 103% | SF-268 CNS 94.6% | SF-295 CNS 99.8% | SF-539 CNS 94.2% | UACC-257 melanoma 91.4% | M14 melanoma 99%

CCc1nc(C)cn1C(=O)OCc1nc2nc(Cl)nc(N3CCOCC3)c2[nH]1
inactive: NCI-H23 lung 28.9% | NCI-H322M lung 64.2% | HOP-62 NSCLC 47.9% | NCI-H460 lung 13.9% | A549/ATCC NSCLC 15.1% | SF-295 CNS 79.5%
active: NCI-H226 lung -75% | HOP-92 NSCLC -50.2% | NCI-H522 lung -75.5% | 786-0 renal -77.4% | DU-145 prostate -37.3% | K-562 leukemia 1.14% | MALME-3M melanoma -67.8% | MDA-MB-231 breast -42.9% | SF-268 CNS -64% | SF-539 CNS -74.8% | UACC-257 melanoma -80.8% | M14 melanoma -56.8%

O=C(N/N=C/c1ccc(F)cc1)c1ccccc1Nc1cccc(C(F)(F)F)c1
inactive: NCI-H23 lung 104% | NCI-H226 lung 95.8% | NCI-H322M lung 111% | HOP-62 NSCLC 109% | NCI-H460 lung 101% | HOP-92 NSCLC 76.4% | NCI-H522 lung 92.8% | A549/ATCC NSCLC 53.3% | 786-0 renal 95.5% | DU-145 prostate 96.8% | K-562 leukemia 83.9% | MALME-3M melanoma 111% | MDA-MB-231 breast 117% | SF-268 CNS 82.6% | SF-295 CNS 121% | SF-539 CNS 109% | UACC-257 melanoma 105% | M14 melanoma 95%

COc1cc2nc(-c3ccc(C#N)cc3)[nH]c(=O)c2cc1OC
active: UACC-257 melanoma -1.56%
inactive: NCI-H23 lung 104% | NCI-H226 lung 91.4% | NCI-H322M lung 211% | HOP-62 NSCLC 92.8% | NCI-H460 lung 105% | HOP-92 NSCLC 127% | NCI-H522 lung 104% | A549/ATCC NSCLC 15.5% | 786-0 renal 61.3% | COLO 205 colon 132% | DU-145 prostate 105% | MALME-3M melanoma 263% | MDA-MB-231 breast 94% | SF-268 CNS 100% | SF-295 CNS 95.9% | SF-539 CNS 101% | M14 melanoma 87.7%

COc1ccc(C2CC(n3nnnc3-c3ccccc3)=NN2)cc1 (configuration not stated)
inactive: NCI-H23 lung 82% | NCI-H226 lung 75.1% | NCI-H322M lung 69.9% | HOP-62 NSCLC 78.4% | NCI-H460 lung 71.2% | HOP-92 NSCLC 80.1% | NCI-H522 lung 47.1% | A549/ATCC NSCLC 60.2% | COLO 205 colon 91.8% | DU-145 prostate 70.5% | K-562 leukemia 15.6% | MALME-3M melanoma 73.9% | MDA-MB-231 breast 40.2% | RXF 393 renal 102% | SF-268 CNS 75.4% | SF-295 CNS 27.2% | SF-539 CNS 37.9% | UACC-257 melanoma 101% | M14 melanoma 35.4%

COc1ccc2nc(N=Nc3c(O)ccc4ccccc34)sc2c1
active: NCI-H460 lung 6.32% | M14 melanoma 1.92%
inactive: NCI-H23 lung 31.6% | NCI-H226 lung 55% | NCI-H322M lung 43.8% | HOP-62 NSCLC 30.2% | HOP-92 NSCLC 60.9% | NCI-H522 lung 61.2% | A549/ATCC NSCLC 24.6% | 786-0 renal 14.7% | DU-145 prostate 37.1% | K-562 leukemia 19.1% | MALME-3M melanoma 57.5% | MDA-MB-231 breast 45.2% | RXF 393 renal 52.4% | SF-268 CNS 33.4% | SF-295 CNS 16.5% | SF-539 CNS 22.9% | UACC-257 melanoma 36.9%

O=C(CCN1CCCC1)Nc1ccc2c(Nc3ccccc3)c3ccccc3nc2c1
active: NCI-H322M lung 7.35% | NCI-H460 lung -60.7% | NCI-H522 lung -33.7% | DU-145 prostate -28.5% | K-562 leukemia 0.263% | MALME-3M melanoma -85.1% | MDA-MB-231 breast 3.81% | RXF 393 renal 8.26% | SF-539 CNS -62.5% | UACC-257 melanoma -39.5% | M14 melanoma -77.4%
inactive: NCI-H23 lung 22.1% | NCI-H226 lung 41.9% | HOP-62 NSCLC 12.1% | HOP-92 NSCLC 14.3% | A549/ATCC NSCLC 10.1% | 786-0 renal 10.1% | SF-268 CNS 26.1% | SF-295 CNS 33.4%
